# IL-1B inflam inh – blocks inflammasome-driven IL-1 beta release; THP-1 LPS/ATP IL-1B secretion, AlphaLISA, 16 h; active compounds read low; activity change, % at 57.5 µM; actives 4.7% (n = 360,000); in the data active = activity change below about -50%; inconclusive = mostly about -30% to -49%
#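 THP-1 cells pretreated 1 hr with compounds (up to 57.5 uM final), then stimulated with LPS (250 ng/mL final) plus ATP (1.25 mM final); secreted IL-1B measured by AlphaLISA after 16 hr, decreased signal indicating inhibition.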
# HT1080 IDH1KD tx – HT-1080 IDH1 knockdown cell toxicity (counter line); Potency, µM (titrated, usually from 46.1 µM), without a hit: at the highest dose activity, negative = toxicity, most hits filed as cytotoxic; HT-1080 IDH1 knockdown viability, ATP luminescence, 48 h; actives 2% (n = 360,000); AID 686971;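 also: potency is read from the fitted curve at half-maximal effect; 0% = DMSO wells and -100% = cell-free medium wells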
#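 Knockdown cells (IDH1KD HT-1080) received compounds 2 h after plating at 750 cells/well and were kept 48 h at 37 °C in 5% FBS RPMI. A CellTiter-Glo luminescence read gave % activity for curve fitting.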
# KB-3-1 cytotox – kills parental KB-3-1 adenocarcinoma cells. KB-3-1 viability, CellTiter-Glo ATP luminescence, 72 h. Potency, µM (titrated, usually from 46.1 µM), most hits filed as cytotoxic. actives 1.4% (n = 400,000); also: potency is read from the fitted curve at half-maximal effect; nearly all actives have a fitted effect of over 60% in size
#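 Here the drug-naive KB-3-1 line serves as comparator for MDR sub-line selectivity; cells received compound titrations, 72 h at 37 °C, then CellTiter-Glo readout.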
# HT1080-NT tox – kills 2HG-producing HT-1080-NT fibrosarcoma cells. HT-1080-NT fibrosarcoma viability, CellTiter-Glo ATP luminescence, 48 h. AID 686970. actives 1.6% (n = 360,000). Potency, µM (series often up to 46.1 µM), inactives show at the top dose activity, negative = less viability, actives largely listed as cytotoxic;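 also: NT is the 2HG producing partner of a matched IDH1 knockdown line; potency is read from the fitted curve at half-maximal effect; 0% = DMSO-treated cells and -100% = media-only wells without cells; nearly all actives have a fitted effect of over 55% in size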
#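 HT-1080-NT fibrosarcoma cells (2HG-overproducing), 750 cells/well in RPMI with 5% FBS, dosed after 2 h and incubated 48 h at 37C. CellTiter-Glo luminescence normalized to DMSO and no-cell wells; concentration-response curves fitted and classed.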
# KB-V1 MDR tox – kills drug-selected multidrug resistant KB-V1 cells. Potency, µM (titrated, usually from 46.1 µM), usual class: cytotoxic. KB-V1 MDR cells viability, CellTiter-Glo, 72 h. actives 3.4% (n = 400,000). AID 1347076; also: potency is read from the fitted curve at half-maximal effect; nearly all actives have a fitted effect of over 60% in size
#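 Cytotoxicity toward P-gp-expressing KB-V1 cells was determined as loss of CellTiter-Glo luminescence after 72 h at 37 degrees C. Compounds were tested in quantitative HTS format across a concentration range, with curves fitted to normalized data.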
# Starred values were filed as active, the others as inactive; i = inactive; ? = inconclusive; / = no result given. This is a sample that favours compounds with a hit; in the whole collection about 8.8% have one here. Unless noted, calls follow the shape of the dose curve; as a rule, active = well fitted curve in the direction sought with a large enough effect; inconclusive = small, poorly fitted or top-dose-only effect, or another doubt; inactive = no such curve, though single readings can be large; an effect the other way counts as inactive or inconclusive. Unless noted, % is scaled to controls: 0 for no effect and ±100 for the full control effect.
SMILES,IL-1B inflam inh,HT1080 IDH1KD tx,KB-3-1 cytotox,HT1080-NT tox,KB-V1 MDR tox
O=C(CSc1nnc2scc(-c3ccccc3)n12)Nc1ccc(Cl)cc1,/,/,i,/,i
CC1CCCN(CCCOc2ccccc2-c2ccccc2)C1 (configuration not stated),-81.6*,?,i,?,?
CC(C)(C)OC(=O)Nc1ccccc1-n1nnnc1C(C(=O)c1ccc(F)cc1)N1CCOCC1 (configuration not stated),10.0,16.1%,i,2.3%,i
O=C(Nc1nc2c(Cl)cccc2s1)c1ccc([N+](=O)[O-])o1,-10.6,1.1%,?,-4.2%,i
COc1cccc(CN(C)C(=O)Cc2c[nH]c3ccccc23)c1,26.3,-12.1%,i,-15.5%,i
COc1ccc(C(=O)Nc2nc3ccc(OC)cc3s2)cc1,0.0,-14.1%,i,-23.9%,i
CC1(C)COC(Cn2c3ccccc3c3ccccc32)O1 (configuration not stated),47.5,23.1µM*,?,-13.7%,i
CC(CC12CC3CC(CC(C3)C1)C2)NCc1ccccc1O (configuration not stated),-85.1*,-13.0%,i,-15.8%,i
O=c1oc(C2(O)CCCCC2)cc2ccc(-c3ccc4[nH]ccc4c3)cc12,21.2,-17.8%,0.82µM*,-6.0%,?
O=C(Nc1ccc(Cl)cc1)c1cc2c(cc1O)[nH]c1ccccc12,-95.1*,14.6µM*,?,14.6µM*,?
O=C(CSc1nc(-c2ccccc2)[nH]c1-c1ccc(F)cc1)NC1CCCC1,/,/,i,/,i
COc1cccc(-c2noc(C3CCCN(S(=O)(=O)c4cccc(Cl)c4C)C3)n2)c1 (configuration not stated),7.0,-11.0%,i,1.0%,14.6µM*
O=[N+]([O-])c1ccc(Sc2nnnn2-c2ccccc2)c(Cl)c1,5.9,10µM*,?,8.91µM*,?
O=C(NCc1cccc(F)c1)C1CCN(c2nc3ccccc3nc2C(F)(F)F)CC1,/,/,i,/,i
COc1ccc2c(c1)CC/C(=C/c1cc(OC)c(OC)c(OC)c1)C2=O,-85.2*,-6.8%,i,16.4%,i
C=CCn1c(C(CCCC)CC(C)O)n[nH]c1=S (configuration not stated),-10.3,-3.1%,i,0.4%,i
CCOC(=O)c1ccc(N2C(=O)C(O)=C(C(C)=O)C2c2ccc([N+](=O)[O-])cc2)cc1 (configuration not stated),-8.5,7.3%,i,6.4%,i
CCOC(=O)Cn1nc(NC(=O)c2ccc(C(=O)OC)cc2)cc1C,-96.4*,-26.1%,i,-18.2%,i
O=C(CSc1ncn(-c2ccccc2)n1)c1cccs1,-52.5*,14.9%,i,12.5%,i
CCOC(=O)C1CCN(C(=O)Cn2cccc2C(=O)c2ccccc2)CC1,-13.3,-1.0%,i,-1.9%,20.6µM*
CC(=O)NNC(=S)NC(=O)c1ccc(C)cc1,7.2,-0.7%,i,2.8%,i
COc1ccc(C2=NN(CN3C(=O)C(=O)c4ccccc43)C(c3ccc(C)cc3)C2)cc1 (configuration not stated),-17.5,2.0%,i,4.7%,i
COc1ccc(C(=O)Nc2cccc(-c3ccc4nncn4n3)c2)cc1,20.6,?,i,-9.2%,i
CCOc1cc(CNCC(C)C)cc(Cl)c1OCc1ccccc1,-51.8*,-20.0%,i,-22.4%,i
COc1ccc(/C=C2\CC/C(=C\c3ccc(OC)c(OC)c3)C2=O)cc1OC,-6.1,?,18.4µM*,?,?
SMILES,IL-1B inflam inh,HT1080 IDH1KD tx,KB-3-1 cytotox,HT1080-NT tox,KB-V1 MDR tox
Cn1c(=O)c([N+](=O)[O-])c(-n2cnc3ccccc32)c2ccccc21,-98.2*,?,?,?,?
O=C1c2ccccc2C(c2nnnn2Cc2ccccc2)N1C1CC1 (configuration not stated),20.6,4.8%,i,5.8%,i
O=C(Oc1cccc2c(O)cccc12)c1ccco1,25.5,-21.6%,i,-7.1%,i
O=C1OCCN1c1c(-c2ccccc2)c(-c2cccs2)nc2c(-c3ccccc3)cccc12,-2.0,13.4%,i,13.5%,i
O=C(NCC(c1ccco1)N1CCc2ccccc2C1)c1ccc(Cl)c([N+](=O)[O-])c1 (configuration not stated),-82.6*,0.9%,i,-1.6%,i
Cc1ccc(C(C)C)cc1NC(=O)Nc1ccc([N+](=O)[O-])cc1,-52.2*,-0.8%,?,-5.3%,i
CCCOc1ccc(CNC(=O)C2CCN(c3nc4ccccc4nc3C(F)(F)F)CC2)cc1,/,/,i,/,i
CCN(CC)C(=S)SCC(=O)c1ccc(Br)cc1,-1.7,0.0%,i,-0.9%,i
CCN(CC)S(=O)(=O)c1ccc(-n2cnc3cc(C)c(C)cc32)nc1,0.0,-0.7%,i,-10.6%,?
CCN(CC)CCN(C(=O)c1ccc2c(c1)OCCO2)c1nc2c(Cl)cccc2s1,-66.0*,-16.7%,i,-10.3%,i
COC(=O)CNC(=O)CNC(=O)c1nn(-c2ccc(OC)c(Cl)c2)c(=O)c2ccccc12,3.2,2.5%,i,0.5%,i
Cn1c(SCc2ccccc2F)nnc1-c1ccccn1,-3.1,11.7%,i,23.7%,i
CCCCCn1c(=N)c(S(=O)(=O)c2ccc(Cl)cc2)cc2c(=O)n3cccc(C)c3nc21,10.0,13.1%,?,0.8%,8.2µM*
Cc1ccccc1NC(=S)Nc1cccc2cnccc12,27.4,-25.6%,i,-18.5%,?
COCCc1nn2c(=O)cc(COC(=O)c3ccc4c(c3)OCO4)nc2s1,/,/,i,/,i
Cc1ccc(N/C(=C\C(=O)c2ccccc2)C(=O)O)cc1,0.0,15.4%,i,20.3%,?
CCSS(=O)(=O)c1cccc2cccnc12,/,?,i,32.6µM*,i
Cc1cc(Cl)ccc1OCCCC(=O)OCC(N)=O,-6.5,6.2%,i,-9.1%,i
CC[C@H](C)C(=O)O[C@H]1CCC=C2C=C[C@H](C)[C@H](CC[C@@H]3C[C@@H](O)CC(=O)O3)[C@H]21,4.7,7.31µM*,?,4.11µM*,?
COc1ccc(S(=O)(=O)N2CCOCC2)cc1NC(=O)Cc1ccc2c(c1)OCCO2,-13.9,-4.8%,i,-0.3%,18.4µM*
